Assay results reported in PubChem BioAssay AID1159580 (chemical genetic matrix, 2015).
Out of some 5,500 compounds screened, about 2,000 (36%) were called active. About 18% were inconclusive and are not listed. Cut-off read from the data, not from the text of the source: active = normalized growth mostly below about 0.91 (no sharp cut-off); inconclusive = no clear call, values can overlap the other calls; inactive = mostly above about 0.92. The list shows a part of the results.

Assay: chemical genetic growth profiling, strain panel (AID 1159580);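 note: tested at 20 µM; growth read once vehicle control cultures reached saturation at 30 °C; 1 = growth at the plate median or of vehicle wells; lower values mean less growth of the strain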
Conditions: S. cerevisiae deletion strains, growth OD

Measured: normalized growth

CN(C)C1C(=O)C(C(N)=O)=C(O)C2(O)C(=O)C3=C(O)c4c(O)ccc(Cl)c4C(O)C3CC12 (centres undefined)
inactive: locus YAL040C, strain CLN3, hits give low values 1 | locus YCL061C, strain MRC1 (second series), hits give low values 1 | locus YDR150W, strain NUM1, hits give low values 0.997 | locus YDR363W, strain ESC2, hits give low values 1 | locus YER002W, strain NOP16, hits give low values 1 | locus YGR078C, strain PAC10, hits give low values 0.989 | locus YJR075W, strain HOC1, hits give low values 0.999 | locus YMR307W, strain GAS1, hits give low values 0.978 | locus YNL175C, strain NOP13, hits give low values 1.02 | locus YNL197C, strain WHI3, hits give low values 0.979 | locus YNL224C, strain SQS1, hits give low values 0.996 | locus YNL322C, strain KRE1, hits give low values 0.995 | locus YOR083W, strain WHI5 (second series), hits give low values 0.995 | locus YPL241C, strain CIN2, hits give low values 1.01
